The panel holds about 79,000 compounds, 15% with a hit somewhere; the sample as a whole holds those more often. Unmarked numbers belong to inactive results. Active and inactive are the calls of the source. Cut-off read from the data, not from the text of the source: active = growth inhibition above about 70%; inactive = the rest.
What was measured:
[1] = NCI Yeast Anticancer Drug Screen. Data for the rad50 strain (AID 155);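 note: 0% = growth of vehicle-only cultures of the same strain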; conditions: S. cerevisiae rad50 strain growth inhibition; at 50.0 µM; active compounds read high
Procedure, shortened: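 Growth of the mutant yeast was measured after compound exposure and referenced to vehicle-treated cultures.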

[2] = NCI Yeast Anticancer Drug Screen. Data for the mec2-1 strain (AID 157); conditions: S. cerevisiae mec2-1 strain, at 50.0 µM, active compounds read high
Procedure, shortened: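 Cells of the genetically defined mec2-1 yeast strain are incubated with test compound. Inhibition of growth is calculated against vehicle-treated controls.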

[3] = NCI Yeast Anticancer Drug Screen. Data for the sgs1 mgt1 strain (AID 161);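 note: 0% = growth of cultures given vehicle only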; conditions: S. cerevisiae sgs1 mgt1 strain, at 50.0 µM, active compounds read high
Procedure, shortened: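 Test agents were incubated with a DNA-repair-mutant yeast strain. Growth was then read and compared against vehicle-treated controls.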

[4] = NCI Yeast Anticancer Drug Screen. Data for the cln2 rad14 strain (AID 165);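 note: 0% = growth equal to vehicle treated cultures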; conditions: S. cerevisiae cln2 rad14 strain, at 50.0 µM, active compounds read high
Procedure, shortened: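 The screen exposed genetically defined yeast (cln2 rad14) to test compounds and scored growth inhibition relative to vehicle-treated controls.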

[5] = NCI Yeast Anticancer Drug Screen. Data for the bub3 strain (AID 167); conditions: S. cerevisiae bub3 mutant strain, at 50.0 µM, active compounds read high
Procedure, shortened: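 Whole-cell yeast assay. The mutant strain was incubated with compounds, and growth inhibition was determined by comparison with vehicle-treated cells.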

[6] = NCI Yeast Anticancer Drug Screen. Data for the mlh1 rad18 strain (AID 175); conditions: S. cerevisiae mlh1 rad18 strain growth inhibition; at 50.0 µM; active compounds read high
Procedure, shortened: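 Compound-treated yeast growth, normalised to vehicle controls. Strain bears defined DNA repair mutations.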

SMILES | growth inhibition [1] | growth inhibition [2] | growth inhibition [3] | growth inhibition [4] | growth inhibition [5] | growth inhibition [6]
NNc1ncnc2c(C3OC(CO)C(O)C3O)[nH]nc12 (stereo not drawn) | 7% | 6.35% | 8.2% | -70.3% | 7.15% | 8.95%
Cc1ncc([N+](=O)[O-])n1CCN(C)CCCCn1ccnc1[N+](=O)[O-] | -0.3% | -1.2% | -5% | -3.75% | 7.7% | -57.9%
Cc1ccc(S(=O)(=O)NC2C(=O)c3ccccc3C(=O)C2n2cnc3ccccc32)cc1 (stereo not drawn) | 14.3% | 1.8% | -10.9% | -16.9% | -14.9% | -28.8%
COC1=C(N)C(=O)c2nc(-c3nc(C(=O)O)c(C)c(Br)c3N)ccc2C1=O | 89.3% (active) | 92.2% (active) | 84.9% (active) | 89.2% (active) | 80.5% (active) | 92.7% (active)
COc1ccccc1/C=C(\C#N)C(=O)O | 15.9% | -31.3% | -0.75% | 8.6% | -6.65% | -17.9%
Cc1cc2ccccc2c[n+]1CC(O)CBr (stereo not drawn) | -5.45% | 7.05% | 11.3% | -36.8% | -11.4% | 5.9%
CCOC1C(=O)C=COC1C(C)C (stereo not drawn) | -2.5% | -4.65% | -2.75% | 1.7% | -1.75% | -12.2%
CCOC(=O)c1ccc(NC(=O)Nc2cccc(Cl)c2)cc1 | -4.2% | 34.5% | 50% | -17.9% | 25.4% | 23.9%
O=C1C(N=Nc2ccc([N+](=O)[O-])cc2)Sc2nc3ccccc3n21 (stereo not drawn) | 25.8% | -39.9% | 7.6% | -14.5% | -2.2% | 12.2%
Cc1c2cccc(Br)c2c[n+]2ccccc12 | 20.9% | 18.4% | 39% | -21.4% | 1.3% | 31.1%
C[C@H](CCc1nc(C#N)c(N)o1)[C@H]1CC[C@H]2[C@@H]3[C@@H](O)CC4C[C@@H](O)CC[C@]4(C)[C@H]3C[C@@H](O)[C@]12C (stereo partly drawn) | 26.4% | 9.8% | 10.7% | 9.55% | -9.1% | -2.85%
CCOP(=O)(OCC)c1cc(NC(=O)c2cc(NC(=O)c3cc(NC(=O)Nc4cc(C(=O)Nc5cc(C(=O)Nc6cc(P(=O)(OCC)OCC)c7cccc(P(=O)(OCC)OCC)c7c6)n(C)c5)n(C)c4)cn3C)cn2C)cc2c(P(=O)(OCC)OCC)cccc12 | -5.45% | -1.55% | -16.1% | 19.9% | 2.5% | 10.7%
COc1ccc(-c2nnc(-c3ccc(OC)cc3)o2)cc1 | 20.1% | -2.85% | 16.5% | 0.2% | 1.15% | -7.95%
O=C1C=CC(=O)c2c(Cl)ccc(O)c21 | -16.9% | -30.6% | -20.4% | 10.1% | -20.2% | -8.7%
Cc1cccc(C)c1N=O | -6.25% | -15.2% | -7.45% | 22.8% | 1.15% | -16.1%
O=[N+]([O-])c1cc(F)c(F)cc1F | -26.9% | 4.15% | -21.1% | -32.2% | -14.6% | 26.9%
Cc1ccc(S(=O)(=O)NC(CC(C)C)C(=O)O)cc1 (stereo not drawn) | 6.65% | -10.6% | -4.55% | -34.2% | 1.3% | 0.45%
C1CCC(C2CCC(C3CCCCC3)CC2)CC1 (stereo not drawn) | -14.1% | -8.75% | -9.55% | -45.6% | 6.35% | 6.15%
CCc1cc2c(cc1C(=O)/C=C\c1ccco1)C(C)(C)CCC2(C)C | 97.2% (active) | 98.2% (active) | 97.5% (active) | 96.8% (active) | 97.7% (active) | 97.8% (active)

SMILES | growth inhibition [1] | growth inhibition [2] | growth inhibition [3] | growth inhibition [4] | growth inhibition [5] | growth inhibition [6]
NC1CCCCCC1 | 2.95% | -7.25% | 0.8% | 3.25% | 8.45% | -2.4%
OC(c1ccc(Cl)cc1)c1nc2ccccc2[nH]1 (stereo not drawn) | 40.8% | 18.4% | 35.5% | 15.9% | 19.1% | 33.5%
CC1=C/C(=N/Nc2ccc([N+](=O)[O-])cc2[N+](=O)[O-])CC(C)(C)C1 | -21.3% | -27.2% | 18.4% | -41% | 3.1% | 3.5%
CCCCCCCC1CCCC1=O (stereo not drawn) | -32.1% | -53.6% | -37.8% | 5.7% | -31.8% | -0.8%
OCC(O)c1ccc(Cl)cc1 (stereo not drawn) | -23% | -17.6% | -14.8% | -14% | -15.8% | -0.3%
CCN(CC)CCNc1ccc(OC)c2sc3ccccc3c(=O)c12 | 53.6% | 25.4% | 20.9% | -7.85% | 40.4% | 24.6%
CCC(O)C1CCCCN1 (stereo not drawn) | -20.8% | -7% | -12.2% | -4.05% | -17.5% | -11.2%
CC(C)(C)c1ccc(SC(=O)NCCCl)cc1 | -1.55% | 23.9% | 14.2% | -31.1% | -5.4% | -11.2%
CCCCCCCCCCCCCCCCCCCCCCCCCC | -11.4% | -2.55% | -19.2% | 19.9% | -0.05% | 5.6%
O=[N+]([O-])c1ccc(CN(Cc2ccc([N+](=O)[O-])cc2)c2ccc3c(c2)C(O)c2ccccc2-3)cc1 (stereo not drawn) | 9.95% | 1% | 7.8% | 7.85% | 1.8% | 12.2%
Cc1ccc(NC(=O)COc2ccccc2)c(C)c1 | 4.35% | 19.9% | 15.9% | -4.25% | 28.3% | 28.4%
Cc1cccc(C)c1N=Nc1sc(N)nc1C | 20.4% | 10.6% | 6.65% | -29.9% | -9.65% | 22.9%
CC1CCCC2(C1)OCC(O)CO2 (stereo not drawn) | 23.2% | -2.2% | 8.8% | 12.8% | 7.65% | 10.2%
COC(=O)N1CCc2c([nH]oc2=O)C1 | -6.75% | -5.4% | -4.5% | -13.4% | -0.8% | -3.75%
CC(=O)Nc1ccccc1N | 15.4% | 14.9% | -2.85% | 4.6% | -14.3% | 14.5%
Cc1c(N=Nc2cccc(Cl)c2)c(-c2ccccc2)nn1C(N)=S | 80.3% (active) | 45% | 96.8% (active) | 12.4% | 91.5% (active) | 92.5% (active)
CCOc1ccc(/C=C2/NC(=S)N(CN3CCCCC3)C2=O)cc1 | 5.25% | -28.7% | 25.1% | -18.9% | -1.5% | 24.6%
COC(=O)N/N=C(/Cc1occc(=O)c1O)C(=O)Nc1ccc([N+](=O)[O-])cc1[N+](=O)[O-] | -11.1% | -12.9% | -26.4% | 3.3% | 5.25% | 8.1%
C1=C2CCc3ccc(o3)CCC(=C1)O2 | 7.55% | 14.8% | 10.2% | -23.7% | -0.05% | 1.35%

Reference: PubChem BioAssay (NCI)
